About 83,000 compounds went through this panel and 20% of them were active in at least one assay; those are over-represented in the sample as a whole.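 Interpretation: 100, growth as untreated; towards 0, rising growth inhibition; 0, no net growth; 0 to -100, cell death. Compounds scoring below 10 were considered active.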 Unmarked numbers belong to inactive results. The source made the active and inactive calls.

The test system of the assay is HL-60(TB) leukemia. The assay is described as follows: NCI-60 one-dose screen, 48 h (100 = growth as untreated, 0 = no growth, -100 = all killed). Conditions: 10 µM unless noted.
`COc1cc2c3c(c(=O)oc2cc1OS(=O)(=O)c1ccc(C(F)(F)F)cc1)CCCCC3`: the growth was 107%.
Regarding `Clc1ccc(C2=NN(c3ccc(Cl)cc3)C(c3cccc(Nc4ccnc5cc(Cl)ccc45)c3)C2)cc1` (stereo not given), the growth is 102%.
Consider `Cc1cc(=O)oc2cc(Oc3nc(-c4cccs4)cn4c(-c5cccs5)cnc34)ccc12`, for which the growth is 77.6%.
On to `O=C1C(c2c[nH]c3ccccc23)=C(c2coc3cc(Br)ccc23)C(=O)N1O`, for which the growth was 103%.
Consider `CC(=O)Nc1ccc(S(=O)(=O)c2ccnc3cc(Cl)ccc23)cc1`, for which the growth was 87%.
For the compound `Nc1cccc(-c2nc3sccn3c2-c2ccnc(NCCCNS(=O)(=O)c3cccc4ccccc34)n2)c1`, the growth was 7% (active).
In the case of `CCCCC(CC)COC(=O)C[N+](C)(C)CCOC(c1ccccc1)c1ccccc1` (stereo not given) it was -56.7% (active); in that of `Cc1cc(C)c(C#N)c(Sc2nc(C)c([N+](=O)[O-])c(C)c2C#N)n1`, 66.2%.
Turning to `O=[N+]([O-])c1c(S(=O)(=O)O)cc2cc(S(=O)(=O)O)ccc2c1[N+](=O)[O-]`, the growth is 108%.
As to `Cc1cn(-c2nc3c(c(NCc4ccccc4)n2)COCC3)c2cccc(C(N)=O)c12`, the growth was 71.1% [0.5 µM].
With `Oc1[nH]c2ccccc2c1/C=c1/cc2c(c(-c3ccc(C(F)(F)F)cc3)n1)=Nc1ccccc1-2`, the growth was 19.2%.
Consider `Nc1ncnc2c1c(-c1ccc(Oc3ccccc3)cc1)nn2C[C@H]1SSC[C@H]1O`, for which the growth is -31.9% (active).
On to `O=C(Nc1ccc(N2CCNCC2)cc1)c1[nH]ncc1Nc1cc(Oc2ccccc2)ncn1`, for which the growth is -49.6% (active).
Regarding `CC(O)Cc1c[nH]c(=O)[nH]c1=O` (stereo not given), the growth was 103%.
`CC12CCC3C4(C)COC(c5ccccc5Cl)OC4CCC3(C)C1CC(C1=CCOC1=O)O2` (stereo not given): the growth was 26.2%.
Consider `Cc1nc2sc(C(=O)Nc3ccc(Br)cc3)c(N)c2cc1C(O)c1ccccc1` (stereo not given), for which the growth is 22.4%.
Turning to `CCCC(=O)Oc1ccc(CC)cc1`, the growth was 97.6%.
Take `O=C1c2nsnc2C(=O)c2c(F)c(F)c(F)c(F)c21`: the growth is -41.9% (active).
Turning to `Cn1cc(-c2nnc(-c3cn(C)c4ncc(Br)cc34)s2)c2cc(Br)ccc21`, the growth is 106%.
For the compound `Cn1c(-c2c(N)n(Cc3cccnc3)c3nc(C#N)c(C#N)nc23)nc2ccccc21`, the growth was 50.3%.
The figure for `O=[N+]([O-])c1ccc(Sc2ncccn2)c([N+](=O)[O-])c1` is -31.8% (active); for `C#C[C@H](O)/C=C/CCCCCCC#C[C@H](O)CC[C@@H](O)C#CCCCCCC/C=C/[C@@H](O)C#C` it is -70.8% (active); for `COc1ccc(C(=O)/C=C/c2c(C(F)(F)F)nc3sccn23)cc1OC` it is -35.6% (active).
For the compound `COc1cc(-c2nn(-c3ccc(NC(=O)c4ccc(Cl)c(Cl)c4)cc3)cc2-c2ccncc2)ccc1Cl`, the growth was 33.8%.
`CCOC(=O)Nc1ccc2c3c(cccc13)-c1ccccc1-2`: the growth was 6.94% (active).
As to `COc1c2occc2c(OC)c2c(=O)c(-c3cc(-c4ccc(F)cc4)c(C#N)c(N)n3)c(C)oc12`, the growth was 54.7%.
In the case of `Cc1cccc(C(=O)N(C(C)C)C(C)C)c1` it was 99.1%.
On to `COc1cc(-c2nc(N)n(CC(=O)Nc3ccc(/C(C)=N\O)cc3)n2)cc(OC)c1OC`, for which the growth is 91.6%.
Consider `CC(O)CN1CC(O)=C(c2nc3ccccc3s2)C1=N` (stereo not given), for which the growth is 93.8%.
Take `CCCCC[C@H](O)C/C=C1/C(=O)C=C[C@@H]1C/C=C\CCCC(=O)O`: the growth was 90.7%.
Take `CCCCNCCCCCNc1cc(OC)cc2cccnc12`: the growth is 67.5%.
In the case of `Cc1cc[n+](CCCC[n+]2ccc(C)cc2)cc1` it was 94.5%; in that of `FC(F)(F)c1ccc(Cn2cc(CSc3nc4ccccc4s3)nn2)cc1`, 97.9%.
As to `Cc1cc2c(-c3nc4ccccc4n3C)c(O)c(O)cc2c(O)c1-c1c(C)cc2c(-c3nc4ccccc4n3C)c(O)c(O)cc2c1O`, the growth is 76.7%.
On to `CCC(C)(C)C(=O)O[C@H]1C[C@@H](C)C=C2C=C[C@H](C)[C@H](CC[C@@H]3C[C@@H](O)CC(=O)O3)[C@H]21`, for which the growth was 77.1%.
Regarding `Cc1nc(NC(=O)COc2cccc(/C=C3\COc4ccccc4C3=O)c2)sc1C`, the growth is -61.4% (active).
For `COc1ccc(C(=O)c2cc(C)c(OC)c(C)c2)c(OC)c1N(C(=O)CCl)C(=O)CCl`, the growth is -42.3% (active).
On to `CCN1C(=O)N(CC)C2C1NN=C1SCC(=O)N12` (stereo not given), for which the growth is 99.1%.
In the case of `O=C(CN1C=NC2C(N3CCOCC3)=NC=NC21)c1ccc(Br)cc1` (stereo not given), the growth was 102%.
In the case of `CC1(C)CC(=O)C2=C(C1)Nc1cc3c(cc1C2c1ccc(F)cc1)OCO3` (stereo not given) it was 90.2%.

The values are drawn from PubChem BioAssay (NCI).
